Molecules are shown by their SMILES. About 1,500 (3.8%) of roughly 39,000 compounds were called active. This is one part of a sample in which actives are shown more often than they occur.

This assay relates to HSkMC (human skeletal muscle cells). In words: cytotoxicity call (relative viability < 0.9). Conditions: 10 µM.
`COc1ccc(S(=O)(=O)N[C@H]2C=C[C@@H](CC(=O)N3CCN(c4ccccc4)CC3)O[C@@H]2CO)cc1`: the cytotoxicity call is “inactive”.

As for `C[C@@H]1CN([C@H](C)CO)C(=O)c2cc(NC(=O)Nc3ccc(F)cc3)ccc2O[C@@H]1CN(C)Cc1ccc(Oc2ccccc2)cc1`, the cytotoxicity call is “active”.

Regarding `COc1nsnc1N1CCOCC1`, the cytotoxicity call is “inactive”.

`C[C@@H]1CCCCO[C@@H](CN(C)C(=O)Nc2ccc(F)cc2)[C@@H](C)CN([C@H](C)CO)C(=O)c2cc(NC(=O)C3CCCCC3)ccc2O1`: the cytotoxicity call is “inactive”.

With `COC(=O)C[C@H]1CC[C@@H]2[C@H](COC[C@@H](O)CN2S(=O)(=O)c2ccc(F)cc2)O1`, the cytotoxicity call was “inactive”.

For the compound `C[C@@H]1CCCCO[C@H](CN(C)Cc2ccc3c(c2)OCO3)[C@@H](C)CN([C@@H](C)CO)C(=O)c2cc(NC(=O)Nc3cccc4ccccc34)ccc2O1`, the cytotoxicity call was “inactive”.

As to `C[C@H]1CN([C@@H](C)CO)C(=O)c2cc(NC(=O)Nc3ccc(F)cc3)ccc2O[C@H]1CN(C)CC1CCCCC1`, the cytotoxicity call is “inactive”.

As for `C[n+]1cc2c3c(ccc2c2ccc4cc5c(cc4c21)OCO5)OCO3.[Cl-]`, the cytotoxicity call is “active”.

As for `C[C@@H]1CN([C@@H](C)CO)C(=O)c2cc(NC(=O)Nc3ccc(C(F)(F)F)cc3)ccc2O[C@H]1CN(C)Cc1ccccc1`, the cytotoxicity call was “active”.

On to `C[C@@H]1CN([C@@H](C)CO)C(=O)Cc2cc(NC(=O)Nc3ccc(F)cc3)ccc2O[C@@H]1CN(C)C(=O)Nc1cccc2ccccc12`, for which the cytotoxicity call is “inactive”.

As to `O=C1CSC(/N=C/c2ccccc2O)=NN1`, the cytotoxicity call was “active”.

As for `COc1ccc(NC(=O)N(C)C[C@H]2OCCCC[C@H](C)Oc3ccc(NC(=O)Nc4ccc(F)cc4)cc3C(=O)N([C@H](C)CO)C[C@@H]2C)cc1`, the cytotoxicity call was “inactive”.

As to `Cc1noc(C)c1NC(=O)N(C)C[C@H]1OCCCC[C@@H](C)Oc2ccc(NS(=O)(=O)c3cccs3)cc2C(=O)N([C@H](C)CO)C[C@@H]1C`, the cytotoxicity call was “inactive”.

With `O=C(/C=C/c1ccc(O)c(O)c1)O[C@@H]1C[C@](OC(=O)/C=C/c2ccc(O)c(O)c2)(C(=O)O)C[C@@H](OC(=O)/C=C/c2ccc(O)c(O)c2)[C@H]1O`, the cytotoxicity call is “inactive”.

Take `Cc1nc2ccccc2n1Cc1ccc(Cl)cc1`: the cytotoxicity call was “inactive”.

Consider `CC(C)NC(=O)Nc1ccc2c(c1)C(=O)N([C@@H](C)CO)C[C@@H](C)[C@@H](CN(C)C(=O)Nc1ccc(C(F)(F)F)cc1)OCCCC[C@@H](C)O2`, for which the cytotoxicity call is “inactive”.

For the compound `COc1ccc(cc1)CN1CC[C@]2(CC1)CN([C@@H](CO)c1[nH]c3cc(ccc3c12)OC)C(=O)Nc1ccc(cc1)F`, the cytotoxicity call is “inactive”.

In the case of `CCCN(C)C[C@H]1OCCCC[C@@H](C)Oc2ccc(NC(=O)C3CCCCC3)cc2C(=O)N([C@H](C)CO)C[C@@H]1C`, the cytotoxicity call is “inactive”.

On to `Cc1noc(C)c1NC(=O)Nc1ccc2c(c1)CC(=O)N([C@H](C)CO)C[C@@H](C)[C@@H](CN(C)S(=O)(=O)c1cn(C)cn1)O2`, for which the cytotoxicity call is “inactive”.

Regarding `C[C@H]1CCCCO[C@@H](CN(C)Cc2ccc(C(F)(F)F)cc2)[C@@H](C)CN([C@@H](C)CO)C(=O)c2cc(NC(=O)NC3CCCCC3)ccc2O1`, the cytotoxicity call is “active”.

Regarding `C[C@H](CO)N1C[C@H](C)[C@H](CN(C)C(=O)Cc2ccccc2)Oc2ncc(C#CC3(O)CCCC3)cc2C1=O`, the cytotoxicity call is “active”.

With `C[C@H]1CN([C@@H](C)CO)C(=O)c2cc(NC(=O)Nc3cccc4ccccc34)ccc2O[C@H]1CN(C)Cc1ccc(-c2ccccc2)cc1`, the cytotoxicity call is “inactive”.

With `Cc1ccc(S(=O)(=O)N(C)C[C@@H]2OCCCC[C@@H](C)Oc3ccc(NC(=O)Nc4ccc(F)cc4)cc3C(=O)N([C@@H](C)CO)C[C@H]2C)cc1`, the cytotoxicity call was “inactive”.

Consider `COc1cc(OC)c(S(=O)(=O)N(C)Cc2ccccc2)cc1S(=O)(=O)N(C)Cc1ccccc1`, for which the cytotoxicity call was “inactive”.

In the case of `CN1CCN(C(=O)C[C@@H]2CC[C@@H]3[C@H](COC[C@H](O)CN3Cc3ccc(Oc4ccccc4)cc3)O2)CC1`, the cytotoxicity call is “inactive”.

Source of the values: the antibiotic and cytotoxicity screens of Wong et al. (2023).
